Assay outcomes as filed in PubChem.
TIM10 inh – inhibits growth of TIM10 yeast strain; S. cerevisiae TIM10 strain growth, BacTiter-Glo luminescence, 24 h; inhibition, % at 10 µM; actives 1.4% (n = 330,000); AID 463195;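 active = inhibition of 40% or more at the single tested concentration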;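 also: wild-type TIM10 isogenic control strain grown at permissive 25 °C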
tim23-1 inh – inhibits growth of tim23-1 mutant yeast; S. cerevisiae tim23-1 growth, BacTiter-Glo luminescence, 24 h; inhibition, % at 20 µM; actives 1.3% (n = 330,000); AID 463212;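 active = growth inhibition of the mutant yeast at or above 50%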;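 also: temperature-sensitive mutant grown at 25 °C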
NALP3 yeast inh – inhibitors of NALP3 inflammasome in yeast; Yeast reconstituted NLRP3/ASC/caspase-1, beta-gal luminescence, 24 h; inhibition, % at 10 µM; actives 0.39% (n = 330,000); AID 2825;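 active = inhibition of 50% or more; inactive = inhibition below 50%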
NALP1 yeast inh – inhibitors of NALP1 inflammasome in yeast. S. cerevisiae NALP1/ASC/caspase-1 growth, X-gal OD620, 72 h. inhibition, % at 10 µM. actives 0.61% (n = 280,000). AID 2071; in the data active = inhibition mostly above about 24%, no sharp cut-off; inactive = mostly below about 32%
tim10-1 inh – inhibits growth of tim10-1 mutant yeast. S. cerevisiae tim10-1 ts strain growth, BacTiter-Glo, 24 h. inhibition, % at 20 µM. actives 2.2% (n = 330,000). AID 463190;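 active = inhibition of at least 40%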;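 also: mutant grown at 25 °C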
PfHsp90 yeast 2 – growth inhibition of yeast expressing Plasmodium Hsp90 | S. cerevisiae expressing PfHsp90, BacTiter-Glo ATP, 48 h; yeast lacking PDR1 and PDR3 efflux regulators | actives 0.32% (n = 310,000) | AID 504621 | inhibition, % at 9.4 µM;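 active = every replicate shows inhibition above about 80%, whatever the replicate mean, limit read from the data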
tim10 confirm – confirmation of TIM10 yeast growth inhibitors; S. cerevisiae tim10 strain growth, BacTiter-Glo luminescence, 24 h; inhibition, % at 10 µM; actives 63% (n = 4,600); shares compounds with TIM10 inh; AID 463215;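 active = inhibition of yeast growth at or above a set limit in either of two replicates at 10 µM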; also: this counterscreen used the strain with wild-type TIM10
A number is an active result; . = inactive; / = no result given. Sampled rows, rich in hits. Any-hit rate of the full collection: about 4.1%.

SMILES	TIM10 inh	tim23-1 inh	NALP3 yeast inh	NALP1 yeast inh	tim10-1 inh	PfHsp90 yeast 2	tim10 confirm
Cc1ccc(C(c2nnnn2C2CCCC2)N2CCN(c3nc4ccccc4s3)CC2)cc1 (stereo not given)	56	.	.	/	.	.	.
COc1ccc(S(=O)(=O)NNc2nc(C)cc(C)n2)cc1[N+](=O)[O-]	.	.	.	.	.	.	/
CCN(c1ccccc1)S(=O)(=O)c1ccc(Cl)c(NC(=O)COC(=O)c2cc(O)c3ccccc3c2O)c1	45	.	.	/	.	/	32
O=C(NCc1ccc2c(c1)OCO2)Nc1ccc(F)cc1	.	.	.	.	.	.	/
O=C(NCC(=O)N1CCN(Cc2ccc3c(c2)OCO3)CC1)c1ccccc1F	96.8	.	.	/	.	.	.
COc1cc(C(=S)N2CCOCC2)ccc1OC(=O)c1ccc([N+](=O)[O-])cc1[N+](=O)[O-]	44	.	.	.	.	.	37
Cn1c(/C=C/c2ccccc2)nc2ccccc21	54.6	.	.	.	.	.	47.9
COc1cc(/C=C/c2cc(C(=O)O)c3ccccc3n2)cc(OC)c1O	.	.	.	.	.	.	/
COCCC(C(=O)Oc1c(C(C)(C)C)cc(C)cc1C(C)(C)C)c1ccccc1 (stereo not given)	.	.	.	/	.	.	/
O=C(Nc1cccc(C2OCCCO2)c1)c1cccs1	43.9	.	.	.	.	.	.
c1ccc(-c2onc3cc4c(cc23)OCCO4)cc1	44.0	.	.	.	.	.	52.0
O=C(NCCCN1CCCC1=O)c1cc2nc(-c3ccco3)cc(C(F)(F)F)n2n1	.	.	.	.	.	.	/
C/C(=N\NC(=S)NC(C)C)c1cccc([N+](=O)[O-])c1	42	.	.	.	.	.	.
O=C(NN1C(=O)c2cc(Br)ccc2NC1c1ccccc1Cl)c1ccncc1 (stereo not given)	.	.	.	.	.	.	/
Cc1ccc(-c2n[nH]c(=S)n2/N=C/c2cccs2)cc1	52	.	.	.	.	.	.
CCSc1ncccc1-c1nc2ccccc2[nH]1	43.0	.	.	.	.	.	.
Cc1c(C(=O)Nc2nc3ccccc3[nH]2)oc2c(Cl)cccc12	44.2	.	.	/	.	.	.
O=[N+]([O-])c1ccc(O)c(/C=N/n2cnc3ccccc32)c1	40.8	.	.	.	.	.	65.8
C=CCN(CC=C)c1ncnc2[nH]ncc12	/	/	/	/	/	.	/
COC(=O)c1c(NC(NC(=O)C(C)(C)C)C(Cl)(Cl)Cl)sc2c1CCC2 (stereo not given)	.	.	.	.	.	.	/
CCNC(=O)COc1ccc(OCc2ccccc2)cc1	.	.	.	.	.	.	/
CCN(CC)c1ccc(-n2c(C)c(C(C)=O)c(C(C)=O)c2C)cc1	43.6	.	.	.	.	/	.
CCOC(=O)CC1=NN(c2ccccc2)C(=O)/C1=C\c1ccc(OC)cc1OC	47.9	.	.	.	.	.	.
C/C(CCc1oc2ccccc2c1-c1ccc(C)o1)=N/O	.	.	.	.	.	.	/
CCOC(=O)c1ccc(N2Cc3ccccc3C2=NC(=O)c2ccncc2)cc1	/	/	/	.	/	.	/
SMILES	TIM10 inh	tim23-1 inh	NALP3 yeast inh	NALP1 yeast inh	tim10-1 inh	PfHsp90 yeast 2	tim10 confirm
O=C(COc1ccc2c(c1)OCO2)NC12CC3CC(CC(C3)C1)C2	47.1	.	.	.	.	.	32.5
S=C(NCc1cccs1)Nc1cc(Cl)cc(Cl)c1	47.1	.	.	.	.	.	55.6
CC(C)(C)C(=O)Nc1nnc(SCc2cccc(F)c2)s1	.	.	.	.	.	.	/
COc1ccc(-n2nnnc2SCC(=O)Nc2cccc(O)c2)cc1	.	.	.	.	.	.	/
CC(=O)Nc1sc2c(c1C#N)CCCC2	.	.	.	/	.	/	/
N#Cc1ccc(C(=O)N(Cc2ccccc2)c2ccccc2)cc1	.	.	.	.	.	.	/
Cc1cc(C(=O)NC(C)C2CC2)c(Cl)cc1Cl (stereo not given)	.	.	.	.	.	.	/
Cc1cccc(-n2c(C)c(-c3ccccc3)[nH]c2=S)c1	42.7	.	.	.	.	.	38.4
